# Measured values from the supplement of paper PMC8728848.
# The entries come from a sample that favours the strongest signals as a whole.
# B1: PX9961X-pdi-531-24-531 (Parabacteroides distasonis) (protein)
# chain: DLTEEIHSSVIAENYYNNAGEVMAAMMRPWGHFCGTMQVAQSPWSCNELSSDCAAWPQKGRHGYDNGDWIRLHRHQWIPTDGQVVDAWKKLFEGIGYANNFLTDTENIDFEALQVPMSKAQAQAEMRVYRAYCYWYVMDMFGTAPICEKIGEINPSSKSRAELFAWIEKELNESIPSLSESKTETYGRVSKWGAYALLARLYLNAEIYTGQARWDDCIAACDELAKGGFALDKKWNDTFRADNDKRSTEIIWSIVYDEVYAKGMGWYQRWLHYAHQTGWDLQSGPWNGLVTQPTFYDSFADNDLRKIEGFLIGKQYPRKVDENGNYYYDTTAEPLKGSEEYNGQDLVFVNYIKSMTEGEENSGARSIKYEIQPGTTGDMNNDWVMFRYSEVIYNKAEALMRKNGGKATQEVVDMINSVRQRSFKAEDWEKAKYTTATLTMDEFLAEKGREFAFEGIRRTDLVRFNKFVTTSWWDKTASNEPKRNIFPIPQRQLDANANLSPNEANSLF
# Columns and labels:
# Assay in all cases: glycan array binding signal (z-score within array); higher = stronger binding
# Conditions in all cases: glycan notation: IUPAC condensed, linker removed
# [1] = molecular target: GlcNAc(b1-3)Gal(b1-4)GlcNAc(b1-3)Gal(b1-4)GlcNAc(b1-3)Gal(b1-4)GlcNAc(b1-2)[GlcNAc(b1-3)Gal(b1-4)GlcNAc(b1-3)Gal(b1-4)GlcNAc(b1-3)Gal(b1-4)GlcNAc(b1-6)]Man(a1-6)[GlcNAc(b1-3)Gal(b1-4)GlcNAc(b1-3)Gal(b1-4)GlcNAc(b1-3)Gal(b1-4)GlcNAc(b1-2)Man(a1-3)]Man(b1-4)GlcNAc(b1-4)[Fuc(a1-6)]GlcNAc
# Outline: (§1)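 Glycan array binding is given as a within-array Z-score, which can be read as non-binding when negative. The arrays, 3228 of them, came from the Consortium for Functional Glycomics database and were retained only where the protein sequence was available. Z-scores were averaged across arrays of the same protein sequence at different concentrations or buffers and across linkers.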
# [2] = molecular target: GlcNAc(b1-3)Gal(b1-4)GlcNAc(b1-6)[GlcNAc(b1-3)]Gal(b1-4)GlcNAc
# Outline: as §1
# [3] = molecular target: Kdn(a2-3)Gal(b1-4)GlcNAc
# Outline: as §1
# [4] = molecular target: Neu5Ac(a2-3)Gal(b1-3)GlcNAc(b1-3)GalNAc
# Outline: as §1
# [5] = molecular target: Neu5Ac(a2-3)Gal(b1-3)[Neu5Ac(a2-6)]GlcNAc(b1-3)[Fuc(a1-3)[Gal(b1-4)]GlcNAc(b1-6)]Gal(b1-4)Glc
# Outline: as §1
# [6] = molecular target: Neu5Ac(a2-3)Gal(b1-4)GlcNAc(b1-2)[Neu5Ac(a2-3)Gal(b1-4)GlcNAc(b1-6)]Man(a1-6)[Neu5Ac(a2-3)Gal(b1-4)GlcNAc(b1-2)Man(a1-3)]Man(b1-4)GlcNAc(b1-4)GlcNAc
# Outline: as §1
# [7] = molecular target: Neu5Ac(a2-3)Gal(b1-4)GlcNAc(b1-3)Gal(b1-4)GlcNAc(b1-3)[Neu5Ac(a2-3)Gal(b1-4)GlcNAc(b1-3)Gal(b1-4)GlcNAc(b1-6)]GalNAc
# Outline: as §1
# [8] = molecular target: Neu5Ac(a2-3)[GalNAc(b1-4)]Gal(b1-4)Glc
# Outline: as §1
# [9] = molecular target: Neu5Ac(a2-6)Gal(b1-4)GlcNAc(b1-2)Man(a1-3)[Man(a1-6)]Man(b1-4)GlcNAc(b1-4)GlcNAc
# Outline: as §1
# [10] = molecular target: Neu5Ac(a2-6)GalNAc
# Outline: as §1
# [11] = molecular target: Neu5Ac(a2-8)Neu5Ac(a2-3)Gal(b1-3)GalNAc(b1-4)[Neu5Ac(a2-3)]Gal(b1-4)Glc
# Outline: as §1
# [12] = molecular target: Neu5Ac(a2-8)Neu5Ac(a2-3)Gal(b1-4)GlcNAc
# Outline: as §1
# [13] = molecular target: Neu5Ac(a2-8)Neu5Gc(a2-3)Gal(b1-4)GlcNAc
# Outline: as §1
binder,measurement,setting,value
B1,glycan array binding signal (z-score),[1],0.524
same,glycan array binding signal (z-score),[2],-0.581
same,glycan array binding signal (z-score),[3],-0.114
same,glycan array binding signal (z-score),[4],-0.825
same,glycan array binding signal (z-score),[5],0.188
same,glycan array binding signal (z-score),[6],0.2
same,glycan array binding signal (z-score),[7],-0.773
same,glycan array binding signal (z-score),[8],-0.049
same,glycan array binding signal (z-score),[9],-0.755
same,glycan array binding signal (z-score),[10],-0.425
same,glycan array binding signal (z-score),[11],0.572
same,glycan array binding signal (z-score),[12],-0.116
same,glycan array binding signal (z-score),[13],14.4
